# In all, about 2,100 compounds went through this assay and about 180 (8.6%) showed an effect of 50% or more. Only a selection was taken, and strong results are over-represented in it overall.
# System: MOLM1 and UCSD/AML1 (averaged)
# Assay: cell viability relative to DMSO control (POC); higher = less growth inhibition
# Conditions: 1 µM; 72 h
# Experimental: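 Primary viability screen in the 3q26 EVI1-high AML cell lines MOLM1 and UCSD/AML1 (1.5e3 cells/well, 384-well), compounds at 1 uM for 72 h. ATP CellTiter-Glo read-out given as percent of viable cells over DMSO control (POC), averaged over duplicates. DMSO was the negative control and 5 uM etoposide the positive control. This mapping covers the MicroSource Spectrum and Selleck anticancer libraries (drug names).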
row,SMILES,cell viability [%]
1,C=CC(=O)N1CCC[C@@H](n2nc(-c3ccc(Oc4ccccc4)cc3)c3c(N)ncnc32)C1,60.3
2,Cc1ccc2c(c1)CC[C@H]1CC(=O)CC[C@]21C,104
3,CC(=O)N1CCCC1C(=O)O (centres undefined),108
4,CC(=O)N[C@@H](C=O)[C@@H](O)[C@H](O)[C@H](O)CO,107
5,O=C[C@H](O)[C@@H](O)[C@H](O)CO,121
6,CN(N=O)C(=O)N[C@@H](C=O)[C@@H](O)[C@H](O)[C@H](O)CO [Streptozotocin (Zanosar)],37.4
7,CC(=O)O[C@H]1CC[C@]2(C)[C@H]3CC=C4[C@@H]5CC(C)(C)CC[C@]5(C(=O)O)CC[C@@]4(C)[C@]3(C)CC[C@H]2C1(C)C,102
8,COC(=O)[C@@]1(C)CCC[C@]2(C)c3ccc(O)c(C(C)C)c3CCC12 (some centres undefined),109
9,COC(=O)c1cc(O)c(=O)c2c(O)c(O)ccc2c1,109
10,Cc1cnc(-c2cnc(NCCNc3ccc(C#N)cn3)nc2-c2ccc(Cl)cc2Cl)[nH]1,133
11,Cc1cc(=O)oc2c(O)c(O)ccc12,93.6
12,C=C1CCC(C2CC(=O)OC2=O)C(=O)CCC2C1CC2(C)C (centres undefined),104
13,FC(F)c1nc2ccccc2n1-c1nc(N2CCOCC2)nc(N2CCOCC2)n1,26.8
14,CCOC(=O)c1c(C)cc(O)c(C=O)c1O,98.9
15,CC(=O)/C(=C\c1ccccc1)CC(=O)O,118
16,COC(=O)C[C@H]1C(C)(C)C(=O)[C@@H]2CC3=C(CC[C@]4(C)C3=CC(=O)O[C@H]4c3ccoc3)[C@@]1(C)C2=O,93.4
17,CN1CCN(c2cccc(Nc3nc4c(-c5ccc(S(C)(=O)=O)cc5)cccn4n3)c2)CC1,33.3
18,CC1=CC2C(CC1=O)C(C)=CCC2C(C)C (centres undefined),92.7
19,COc1ccc(-c2cc(=O)c3c(OC)c(OC)c(OC)c(OC)c3o2)cc1,89.9
20,CC(=O)/N=c1/sc(S(N)(=O)=O)nn1C,112
21,CSCC[C@H](NC=O)C(=O)N[C@@H](Cc1ccccc1)C(=O)O,105
22,CC(=O)O[C@@H]1CC[C@@]2(C)C(C[C@@H](OC(C)=O)[C@@]3(C)C4=CC(=O)O[C@@H](c5ccoc5)[C@]4(C)CCC23)C1(C)C (stereo partly drawn) [3alpha-ACETOXYDIHYDRODEOXYGEDUNIN],82
23,O=c1cc(N2CCOCC2)oc2c(-c3ccccc3)cccc12,73.8
24,Oc1cccc(-c2nc(N3CCOCC3)c3oc4ncccc4c3n2)c1,25.7
25,Nc1ccc(C(=O)Nc2cccc(-c3nc(N4CCOCC4)c4oc5ncccc5c4n3)c2)cn1,52.7
26,OC[C@H]1O[C@@H](OCCc2ccc(O)cc2)[C@H](O)[C@@H](O)[C@@H]1O,107
27,CC(=O)O[C@H]1CC[C@]2(C)C3=C(CC[C@H]2C1(C)C)[C@]1(C)CC[C@H]([C@H](C)CCC=C(C)C)[C@@]1(C)CC3,94.1

row,SMILES,cell viability [%]
1,CCn1c(-c2nonc2N)nc2c(C#CC(C)(C)O)ncc(OC[C@H]3CCCNC3)c21,54
2,CCCCC[C@H](CC(=O)O)C(=O)O,111
3,CCCCCCCCCCCCCCCCCCCCCCO,101
4,CCCCCCCCCCCCCCCC[N+](C)(C)C,43.7
5,C[N+](C)(C)CCCCCC[N+](C)(C)C,114
6,COc1cc(OC)c(-c2c(OC)cc(OC)cc2OC)c(OC)c1,104
7,CC1CCC2(OC1)OC1CC3C4CCC5C[C@@H](O)CCC5(C)C4=CCC3(C)C1[C@@H]2C (stereo partly drawn) [3beta-HYDROXYISOALLOSPIROST-9(11)-ENE],91.8
8,CC(=O)Nc1cccc(-n2c(=O)n(C3CC3)c(=O)c3c(Nc4ccc(I)cc4F)n(C)c(=O)c(C)c32)c1,27.3
9,CC(=O)Oc1cc(C)c2c(c1C(OC(C)=O)OC(C)=O)Oc1c(c(C)c(OC(C)=O)c3c1C(OC(C)=O)OC3=O)OC2=O (centres undefined),97.6
10,CC(=O)O[C@H]1C[C@@H](OC(C)=O)C(C)(C)C2CC(=O)[C@]3(C)C(CC[C@@]4(C)[C@H](c5ccoc5)OC(=O)[C@H]5O[C@]543)[C@]21C (some centres undefined),97.1
11,CC(=O)Oc1cc(OC(C)=O)c2c(c1)O[C@H](c1ccc(OC(C)=O)c(OC(C)=O)c1)[C@@H](OC(C)=O)C2,96.7
12,COc1ccc(-c2cc(=O)c3c(O)cc(O)cc3o2)cc1O,83
13,COc1cc(N2CCC(N3CCN(C)CC3)CC2)ccc1Nc1ncc(Cl)c(Nc2ccccc2S(=O)(=O)C(C)C)n1,30.7
14,C=CC(=O)Nc1cccc(Oc2nc(Nc3ccc(N4CCN(C)CC4)cc3OC)ncc2Cl)c1,86.3
15,COc1ccc(-c2oc3c(CC=C(C)C)c(O[C@@H]4O[C@H](CO)[C@@H](O)[C@H](O)[C@H]4O)cc(O)c3c(=O)c2O[C@@H]2O[C@@H](C)[C@H](O)[C@@H](O)[C@H]2O)cc1,83
16,CC(=O)O[C@H]1CC[C@@]2(C)[C@@H](CC[C@@H]3[C@@H]2CC(=O)[C@]2(C)[C@@H]4[C@H](C[C@@H]32)O[C@]2(CC[C@@H](C)CO2)[C@H]4C)C1,88.1
17,CC[C@@H]1C(=O)N(C)c2cnc(Nc3ccc(C(=O)NC4CCN(C)CC4)cc3OC)nc2N1C1CCCC1,13.2
18,COc1cc(OC2CCN(C)CC2)ccc1Nc1ncc2c(n1)n(C1CCCC1)c(=O)n2C,70.8
19,CC[C@@H]1C(=O)N(C)c2cnc(Nc3ccc(C(=O)N[C@H]4CC[C@H](N5CCN(CC6CC6)CC5)CC4)cc3OC)nc2N1C(C)C [BI6727 (Volasertib)],14.5
20,CCOC(=O)CCCCCCCCCCCCC1C=CCC1 (centres undefined),103
21,CN1CCN(C(c2ccccc2)c2ccccc2)CC1,102
22,COC(=O)C1=CO[C@@H](O[C@@H]2O[C@H](CO)[C@@H](O)[C@H](O)[C@H]2O)[C@@H]2[C@@H](C)[C@@H](O)C[C@H]12,94.9
23,CC1(C)CCC[C@]2(C)[C@@H]3[C@H]1[C@@H](O)[C@@]2(C)C[C@H]3O,92
24,CC(C)C[C@H](N)C(=O)N[C@@H](C)C(=O)O,98.2
25,CC(=O)OC(C)(C)[C@@H]1Cc2cc3ccc(=O)oc3cc2O1,100
26,"CCNC(=O)c1noc(-c2cc(C(C)C)c(O)cc2O)c1-c1ccc(CN2CCOCC2)cc1 [Luminespib (AUY-922, NVP-AUY922)]",2.13
27,O=C(O)[C@H](O)[C@@](O)(Cc1ccc(O)cc1)C(=O)O,92.1

# — the supplement of paper PMC11150407
